This excerpt belongs to a sample that is enriched for hits.
Tb PYK inh: qHTS of Trypanosoma Brucei Inhibitors | AID 624173, 2012 | pyruvate kinase (Trypanosoma brucei), Q57TT1 | 410,000 compounds, 0.12% hits | Potency, µM (highest dose often 76.8 µM), without a hit: at the highest dose activity, negative = inhibition, actives largely listed as inhibitors | TbPYK enzyme, Kinase-Glo Plus ATP luminescence, 45 min; also: potency is read from the fitted curve at half-maximal effect; % is scaled to controls: 0 for no effect and ±100 for the full control effect; nearly all actives have a fitted effect of over 50% in size
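Enzyme and substrate buffer are dispensed first and compound is pin-transferred. ADP at 130 uM final then starts the reaction, which runs 45 min at room temperature. Detection reagent is added for 10 min before luminescence is imaged.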
Cycloheximide cs: Cycloheximide Counterscreen for Small Molecule Inhibitors of Shiga Toxin | cell reporter, cycloheximide protein synthesis inhibition counterscreen | max response, % | 300,000 compounds, 12% hits; in the data active = max response mostly above about 13%, no sharp cut-off; inactive = mostly below about 14%; also: read at 38.3 µM for the half of the compounds with a filed dose; 0% is about no effect
Shiga toxin inh: A qHTS for Small Molecule Inhibitors of Shiga Toxin; AID 2315, 2010; 290,000 compounds, 9.2% hits; inhibition, % at 38.7 µM; Vero cells, Shiga toxin protein synthesis inhibition reporter; in the data active = inhibition mostly above about 28%, no sharp cut-off; inactive = mostly below about 43%; also: 0% is about no effect
RE007 growth inh: qHTS Assay for Inhibitors of the HIV-1 protein Vpr; S. pombe RE007 Vpr strain, BacTiter-Glo ATP luminescence, 24 h; Potency, µM (doses to about 92.2 µM), without a hit: top-dose activity change, negative = less growth, actives largely listed as inhibitors; 360,000 compounds, 0.21% hits; active = well fitted falling curve with a large enough effect; inconclusive = small, poorly fitted or top-dose-only effect; inactive = no such curve, though single readings can be large or run the other way; also: potency is read from the fitted curve at half-maximal effect; % is scaled to controls: 0 for no effect and ±100 for the full control effect; nearly all actives have a fitted effect of over 50% in size
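Fission yeast RE007 carrying one integrated HIV-1 vpr copy, seeded at OD 0.01 in PMG+AL medium with 23 nL pinned compound. Grown 24 h at 30 degrees; viability read by BacTiter-Glo luminescence after 5 min.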
Giardia FBPA inh: qHTS Assay for Inhibitors of Fructose-1,6-bisphosphate Aldolase from Giardia Lamblia | A8B2U2 | purified Giardia FBPA | Potency, µM (top dose mostly 59.6 µM), for inactives: at the top dose activity, negative = inhibition, hits mostly inhibitors | 290,000 compounds, 0.71% hits | AID 2451, 2010; also: potency is read from the fitted curve at half-maximal effect; % is scaled to controls: 0 for no effect and ±100 for the full control effect; nearly all actives have a fitted effect of over 55% in size
Target sequence (A8B2U2 whole entry, looked up): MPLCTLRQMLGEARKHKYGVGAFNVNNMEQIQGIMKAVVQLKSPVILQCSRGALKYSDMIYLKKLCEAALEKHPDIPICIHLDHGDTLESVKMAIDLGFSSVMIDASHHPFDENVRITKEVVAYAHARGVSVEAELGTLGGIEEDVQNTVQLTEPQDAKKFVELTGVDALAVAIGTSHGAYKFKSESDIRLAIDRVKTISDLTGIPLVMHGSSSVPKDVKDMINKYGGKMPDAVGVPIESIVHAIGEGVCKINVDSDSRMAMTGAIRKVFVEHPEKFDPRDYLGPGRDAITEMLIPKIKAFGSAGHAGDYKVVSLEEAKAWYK
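40 nM FBPA preincubated 10 min at RT with compound (up to 57.5 uM final), then substrate plus GAPDH/TPI/NAD/arsenate coupling and diaphorase/resazurin added. Fluorescence read after 20 min at RT, 525/598 nm.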
LmPK inh: qHTS Assay for Inhibitors of Leishmania Mexicana Pyruvate Kinase (LmPK). Q27686. purified LmPK, Kinase-Glo ATP luminescence, 1 h. Potency, µM (doses to about 57.5 µM), without a hit: at the highest dose activity change, negative = inhibition, usual class: inhibitors. 290,000 compounds, 0.37% hits. AID 1721, 2009; also: potency is read from the fitted curve at half-maximal effect; % is scaled to controls: 0 for no effect and ±100 for the full control effect
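0.1 nM LmPK, 0.5 mM PEP, 0.1 mM ADP; 50 mM imidazole pH 7.2, 7 mM MgCl2, 50 mM KCl; 1 h RT. Kinase-Glo luminescence readout, normalized to no-enzyme (full inhibition) and uninhibited wells.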
An asterisk follows results filed as active; ? = inconclusive; · = no result shown. Unless noted, calls follow the shape of the dose curve; as a rule, active = well fitted curve in the direction sought with a large enough effect; inconclusive = small, poorly fitted or top-dose-only effect, or another doubt; inactive = no such curve, though single readings can be large; an effect the other way counts as inactive or inconclusive.

SMILES | Tb PYK inh | Cycloheximide cs | Shiga toxin inh | RE007 growth inh | Giardia FBPA inh | LmPK inh
COc1cccc(N/C=C/C(=O)c2ccc(C)cc2)c1 | -25% | 21* | 63* | -18% | 22% | -6%
N#C/C(=C\c1c(N2CCN(c3ccccc3)CC2)nc2ccccn2c1=O)C(N)=O | -25% | 28* | 50* | 4% | -13% | 1%
COC(=O)c1ccc(CCc2cc(O)ccc2O)cc1 | ? | · | · | 11µM* | · | ·
O=[N+]([O-])c1ccc(COc2ccc(CNc3ccccc3)cc2)cc1 | 3% | 36* | 34 | -15% | -2% | -5%
Cc1ccc(CNC(=O)COC(=O)c2ccc(Br)o2)cc1 | 5% | · | · | 3% | · | ·
Cc1cc(C)c2c(=O)cc(C(=O)Nc3sc4c(c3C#N)CCCC4)oc2c1 | -11% | · | · | · | · | ·
CC(C)CCNC(=O)c1cnc2sc(N3CCCCC3)nn2c1=O | 0% | · | · | · | · | ·
CCc1ccccc1NC(=O)N1CC(CC)Oc2ccc(Cl)cc21 (centres undefined) | 0% | · | · | · | · | ·
Cc1cc(/C=N/NC(=O)c2cccc([N+](=O)[O-])c2)c(C)n1-c1ccccc1 | 3% | 34* | 25 | 3% | -8% | 1%
COc1ccc(NC(=O)c2ccc(CNc3c(NC4CCCCC4)c(=O)c3=O)cc2)cc1OC | -6% | 4 | 20 | -2% | ? | 8%
O=C(CSc1nc(-c2ccccc2)cs1)NCCN1C(=O)CSC1=O | 0% | 30* | 38 | -14% | 3% | -1%
Cc1ccc(OCc2nc(-c3ccc(C(=O)NCCc4ccc(S(N)(=O)=O)cc4)cc3)oc2C)cc1 | 3% | · | · | · | · | ·
O=C(N/N=C/c1ccc(O)cc1)c1cccc(C(F)(F)F)c1 | -13% | 7 | 9 | -3% | 3% | -5%
O=C(Nc1ccc(-c2csc(-c3ccccc3)n2)cc1)c1ccccc1 | 3% | -2 | -10 | -16% | 2% | -2%
O=C(c1cc2ccc3cccnc3c2[nH]1)N1CCN(c2cccc(C(F)(F)F)c2)CC1 | 0% | · | · | · | · | ·
COC(=O)c1ccccc1CSc1nsc(C)c1C#N | -23% | -3 | 3 | -6% | -3% | 5%
OC(COc1ccc(Cl)cc1)CSc1ccccn1 (centres undefined) | 3% | 27* | 21 | ? | -4% | -1%
O=C(NNC(=O)c1ccccc1-n1cccc1)c1cncc(Br)c1 | 3% | · | · | 30% | · | ·
CCn1c(NC(=O)c2cccs2)nc2ccccc21 | 15% | 47* | 65 | -17% | ? | 0%
COc1ccccc1Nc1ccc(NC(=O)c2cccc([N+](=O)[O-])c2C)cc1 | -6% | 30* | 55* | -20% | -3% | 3%
Cc1ccc(SCC(=O)Nc2cccc(-c3nnc(-c4ccco4)o3)c2)cc1 | -4% | 21* | 56* | -2% | -1% | 1%
CCc1c(C)sc(NC(=O)C2CC(c3c(F)cccc3Cl)=NO2)c1C#N (centres undefined) | 3% | 9 | 11 | -12% | -4% | -3%
CCCc1cc(C(=O)Nc2ccc(CC)cc2)no1 | -5% | 54* | 73* | -5% | -3% | -4%
Cn1cc([N+](=O)[O-])c(C(=O)Nc2nc(-c3ccc(Cl)cc3)cs2)n1 | 0% | 17* | -41 | -3% | 0% | 4%
Cc1ccc(N(C)C(=O)C2CCN(S(=O)(=O)c3cn(C)cn3)CC2)cc1 | 0% | · | · | · | · | ·
Cc1ccc(C(C)C)c(OCC(=O)Nc2c(C(=O)c3ccccc3)oc3ccccc23)c1 | -12% | · | · | · | · | ·
CC(=O)c1ccc(OCc2cc(C(=O)N(C)Cc3cc(C)no3)no2)cc1 | 0% | 33* | 39* | 9% | · | -7%
Cn1c(OCC2CCCO2)nc2cc(-c3ccccc3)sc2c1=O (centres undefined) | 4% | · | · | -23% | · | ·
